# Source: the supplement of paper PMC12282887
# ± gives the standard deviation of the averaged measurements.
# Tests used:
# Test in all cases: promoter activity interaction Z-score (Lux/OD deviation from empty-vector control); higher = stronger promoter induction by the compound
# [1] = system: E. coli BW25113 acrABp lux reporter
# How it was run: (§1)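 At 37°C, E. coli BW25113 reporter cultures in 40 µl LB Lennox in 384-well plates were read for OD600 and luminescence every 30 min for 12 h. Windows were 0–8 h for wild type and 1–9 h for deletion strains, and wells under 10% of the median growth value were removed. The score is the Z-transformed residual of growth-normalised luminescence against a control fit.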
# [2] = system: E. coli BW25113 micFp lux reporter
# How it was run: as §1
# [3] = system: E. coli BW25113 ompFp lux reporter
# How it was run: as §1
# [4] = system: E. coli BW25113 robp lux reporter
# How it was run: as §1
# [5] = system: E. coli BW25113 soxSp lux reporter
# How it was run: as §1
# [6] = system: E. coli BW25113 tolCp lux reporter
# How it was run: as §1
# [7] = 1.3 µg/ml, genetic background: wild type
# [8] = 1.3 µg/ml, genetic background: ΔmarA
# [9] = 1.3 µg/ml, genetic background: Δrob
# [10] = 1.3 µg/ml, genetic background: ΔsoxS
# [11] = 2.5 µg/ml, genetic background: wild type
# [12] = 2.5 µg/ml, genetic background: ΔmarA
# [13] = 2.5 µg/ml, genetic background: Δrob
# [14] = 2.5 µg/ml, genetic background: ΔsoxS
# [15] = 5 µg/ml, genetic background: wild type
# [16] = 5 µg/ml, genetic background: ΔmarA
# [17] = 5 µg/ml, genetic background: Δrob
# [18] = 5 µg/ml, genetic background: ΔsoxS
# [19] = 10 µg/ml, genetic background: wild type
# [20] = 10 µg/ml, genetic background: ΔmarA
# [21] = 10 µg/ml, genetic background: Δrob
# [22] = 10 µg/ml, genetic background: ΔsoxS
smiles,measurement,setting,value
C/C=C/C/C=C/CCC(=O)[C@H]1O[C@H]1C(N)=O [Cerulenin],promoter activity interaction Z-score,[1]; [7],-0.125 ± 0.083
same,promoter activity interaction Z-score,[1]; [8],0.156 ± 2.5
same,promoter activity interaction Z-score,[1]; [9],-0.449 ± 0.14
same,promoter activity interaction Z-score,[1]; [10],-0.289 ± 0.15
same,promoter activity interaction Z-score,[1]; [11],-0.467 ± 0.3
same,promoter activity interaction Z-score,[1]; [12],-0.0359 ± 0.66
same,promoter activity interaction Z-score,[1]; [13],-0.976 ± 0.19
same,promoter activity interaction Z-score,[1]; [14],-0.932 ± 0.045
same,promoter activity interaction Z-score,[1]; [15],-0.444 ± 0.41
same,promoter activity interaction Z-score,[1]; [16],-0.831 ± 1.3
same,promoter activity interaction Z-score,[1]; [17],-0.767 ± 0.071
same,promoter activity interaction Z-score,[1]; [18],-1.14 ± 0.31
same,promoter activity interaction Z-score,[1]; [19],-0.873 ± 0.42
same,promoter activity interaction Z-score,[1]; [20],-0.628 ± 0.16
same,promoter activity interaction Z-score,[1]; [21],-1.08 ± 0.23
same,promoter activity interaction Z-score,[1]; [22],-1.52 ± 0.22
same,promoter activity interaction Z-score,[2]; [7],-0.474 ± 0.33
same,promoter activity interaction Z-score,[2]; [8],-0.0522 ± 0.1
same,promoter activity interaction Z-score,[2]; [9],-0.112 ± 0.0041
same,promoter activity interaction Z-score,[2]; [10],-0.269 ± 0.047
same,promoter activity interaction Z-score,[2]; [11],-0.545 ± 0.087
same,promoter activity interaction Z-score,[2]; [12],0.0153 ± 0.15
same,promoter activity interaction Z-score,[2]; [13],-0.217 ± 0.13
same,promoter activity interaction Z-score,[2]; [14],-0.157 ± 0.23
same,promoter activity interaction Z-score,[2]; [15],-0.73 ± 0.2
same,promoter activity interaction Z-score,[2]; [16],-0.0985 ± 0.11
same,promoter activity interaction Z-score,[2]; [17],-0.316 ± 0.094
same,promoter activity interaction Z-score,[2]; [18],-0.417 ± 0.0084
same,promoter activity interaction Z-score,[2]; [19],-0.803 ± 0.19
same,promoter activity interaction Z-score,[2]; [20],-0.112 ± 0.028
same,promoter activity interaction Z-score,[2]; [21],-0.428 ± 0.056
same,promoter activity interaction Z-score,[2]; [22],-0.177 ± 0.14
same,promoter activity interaction Z-score,[3]; [7],0.448 ± 0.98
same,promoter activity interaction Z-score,[3]; [8],-0.174 ± 0.032
same,promoter activity interaction Z-score,[3]; [9],0.809 ± 0.68
same,promoter activity interaction Z-score,[3]; [10],0.456 ± 0.65
same,promoter activity interaction Z-score,[3]; [11],0.281 ± 0.58
same,promoter activity interaction Z-score,[3]; [12],0.575 ± 1.4
same,promoter activity interaction Z-score,[3]; [13],0.286 ± 1.6
same,promoter activity interaction Z-score,[3]; [14],0.108 ± 0.82
same,promoter activity interaction Z-score,[3]; [15],0.0997 ± 0.61
same,promoter activity interaction Z-score,[3]; [16],-0.516 ± 0.26
same,promoter activity interaction Z-score,[3]; [17],-0.143 ± 0.79
same,promoter activity interaction Z-score,[3]; [18],-0.26 ± 1
same,promoter activity interaction Z-score,[3]; [19],-0.484 ± 0.16
same,promoter activity interaction Z-score,[3]; [20],-0.179 ± 1.2
same,promoter activity interaction Z-score,[3]; [21],-0.74 ± 0.62
same,promoter activity interaction Z-score,[3]; [22],-0.034 ± 1
same,promoter activity interaction Z-score,[4]; [7],-0.713 ± 0.68
same,promoter activity interaction Z-score,[4]; [8],-0.524 ± 0.17
same,promoter activity interaction Z-score,[4]; [9],-0.0923 ± 0.31
same,promoter activity interaction Z-score,[4]; [10],-0.398 ± 0.41
same,promoter activity interaction Z-score,[4]; [11],-0.365 ± 0.25
same,promoter activity interaction Z-score,[4]; [12],1.47 ± 0.041
same,promoter activity interaction Z-score,[4]; [13],-0.839 ± 0.52
same,promoter activity interaction Z-score,[4]; [14],-0.254 ± 0.55
same,promoter activity interaction Z-score,[4]; [15],-0.743 ± 0.19
same,promoter activity interaction Z-score,[4]; [16],-0.973 ± 0.24
same,promoter activity interaction Z-score,[4]; [17],-0.585 ± 0.0081
same,promoter activity interaction Z-score,[4]; [18],-1.25 ± 0.42
same,promoter activity interaction Z-score,[4]; [19],-0.802 ± 0.13
same,promoter activity interaction Z-score,[4]; [20],-0.285 ± 0.72
same,promoter activity interaction Z-score,[4]; [21],-0.242 ± 0.94
same,promoter activity interaction Z-score,[4]; [22],-1.2 ± 0.47
same,promoter activity interaction Z-score,[5]; [7],0.113 ± 0.13
same,promoter activity interaction Z-score,[5]; [8],0.192 ± 0.091
same,promoter activity interaction Z-score,[5]; [9],0.247 ± 0.027
same,promoter activity interaction Z-score,[5]; [10],0.367 ± 0.43
same,promoter activity interaction Z-score,[5]; [11],0.186 ± 0.013
same,promoter activity interaction Z-score,[5]; [12],0.183 ± 0.076
same,promoter activity interaction Z-score,[5]; [13],0.113 ± 0.03
same,promoter activity interaction Z-score,[5]; [14],0.157 ± 0.38
same,promoter activity interaction Z-score,[5]; [15],0.112 ± 0.028
same,promoter activity interaction Z-score,[5]; [16],0.138 ± 0.17
same,promoter activity interaction Z-score,[5]; [17],0.18 ± 0.047
same,promoter activity interaction Z-score,[5]; [18],0.17 ± 0.56
same,promoter activity interaction Z-score,[5]; [19],-0.107 ± 0.23
same,promoter activity interaction Z-score,[5]; [20],-0.0897 ± 0.034
same,promoter activity interaction Z-score,[5]; [21],-0.133 ± 0.19
same,promoter activity interaction Z-score,[5]; [22],0.572 ± 1.2
same,promoter activity interaction Z-score,[6]; [7],-1.14 ± 0.49
same,promoter activity interaction Z-score,[6]; [8],-0.979 ± 0.76
same,promoter activity interaction Z-score,[6]; [9],-0.746 ± 0.32
same,promoter activity interaction Z-score,[6]; [10],-0.768 ± 0.23
same,promoter activity interaction Z-score,[6]; [11],-0.464 ± 0.17
same,promoter activity interaction Z-score,[6]; [12],-0.204 ± 1.3
same,promoter activity interaction Z-score,[6]; [13],-1.38 ± 0.2
same,promoter activity interaction Z-score,[6]; [14],-0.639 ± 0.61
same,promoter activity interaction Z-score,[6]; [15],-0.559 ± 0.033
same,promoter activity interaction Z-score,[6]; [16],-0.9 ± 0.62
same,promoter activity interaction Z-score,[6]; [17],-1.25 ± 0.71
same,promoter activity interaction Z-score,[6]; [18],-1.5 ± 0.1
same,promoter activity interaction Z-score,[6]; [19],-0.737 ± 0.051
same,promoter activity interaction Z-score,[6]; [20],-1.7 ± 0.36
same,promoter activity interaction Z-score,[6]; [21],-0.996 ± 0.2
same,promoter activity interaction Z-score,[6]; [22],-0.404 ± 0.65
